Measured values reported in PubChem BioAssay (NCATS).
Inconclusive results are not listed. The source made the active and inactive calls. Unless noted, the call rests on the fitted dose curve; in most records, active means well fitted curve in either direction with a large enough effect (not every such curve was filed as active); inconclusive means small, poorly fitted or top-dose-only effect, or another doubt; inactive means flat fitted curve, though single readings scatter.

Assays:
[1] = biological target: Lysosomal acid glucosylceramidase (Homo sapiens) (UniProt P04062); experiment: Glucocerebrosidase-p2 (AID 348; in the data active means potency below about 10 µM; further: potency means the concentration at half of the fitted maximal effect); conditions: purified GBA, blue fluorogenic substrate, 40 min
How it was run: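 Normal human glucocerebrosidase (0.2 nM) with blue fluorogenic substrate (80 uM final) in citrate/phosphate pH 5.9 with 10mM sodium taurocholate, 0.01% tween-20; 40 min RT, NaOH/glycine stop; fluorescence Ex 365/Em 440; AC50 from a titration from 0.6 nM upwards.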

[2] = AP1 Signaling Pathway (AID 357); conditions: ME-180 AP-1-bla reporter, EGF-induced, beta-lactamase ratio, 5 h; at 7.69 µM (top of the series) unless noted; further: on the % scale 0 is the no-effect control and ±100 the full control effect
How it was run: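 ME-180 cells with beta-lactamase reporter under AP-1 response element, stimulated with EC50 EGF; compounds tested in titration series, 5 h at 37 °C. CCF4 substrate added 2.5 h at room temperature; 460/530 nm emission ratio gave %activity and AC50.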

[3] = biological target: Cytochrome P450 1A2 (Homo sapiens) (UniProt P05177); experiment: p450-cyp1a2 (AID 410; calls by dose curve; further: potency means the concentration at half of the fitted maximal effect); conditions: recombinant CYP1A2, luciferin-ME demethylation, luminescence; series mostly up to 57 µM
How it was run: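 Read-out is luminescence from luciferin produced by CYP1A2 demethylation of Luciferin-ME (100uM, at Km). Detection reagent stopped the 60 min NADPH-dependent reaction; signals were normalized to 57 uM furafylline.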

[4] = NFAT Signaling Pathway (AID 444); conditions: Jurkat NFAT-bla M1, carbachol, beta-lactamase ratio, 5 h; at 7.69 µM (top of the series) unless noted;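 further: carbachol stimulus at about its EC50 of 1 µM final; on the % scale 0 is the no-effect control and ±100 the full control effect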
How it was run: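 Read-out: CCF4 FRET ratio (460 nm/530 nm) after 1 h RT dye loading, used for %activity and AC50 from titration series. Cells: Jurkat NFAT-β-lactamase/M1 line, treated with compound plus 1 uM carbachol for 5 h, 37 °C.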

[5] = Stat Signaling Pathway (AID 446); conditions: ME-180 (cervical carcinoma) SIE beta-lactamase reporter, IL-6 stimulated, 5 h; at 7.69 µM (top of the series) unless noted;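 further: ME-180 cervical cancer cells given 40 pM IL-6 alongside compound; SIE-controlled beta-lactamase reporter measured as 460/530 nm FRET emission ratio; on the % scale 0 is the no-effect control and ±100 the full control effect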
How it was run: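 FRET read-out (405 nm excitation, 460/530 nm emission) of a beta-lactamase reporter under a STAT-inducible element in ME-180 cervical carcinoma cells. Cells with compound receive 40 pM IL-6 for 5 h. Values are normalised to AC90 stimulation and AC90 JAK-inhibitor controls.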

[6] = biological target: Glucocorticoid receptor (Homo sapiens) (UniProt P04150); experiment: GR-GFP Redistribution (AID 450;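 active means compounds whose dose series gives a full or clear partial fitted curve of increased nuclear translocation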; further: potency means the concentration at half of the fitted maximal effect); conditions: U2OS GR-GFP nuclear translocation, laser cytometry, 2 h
[7] = biological target: Glucocorticoid receptor (Homo sapiens) (UniProt P04150); experiment: GR-EFC Redistribution (AID 451; calls by dose curve; further: potency means the concentration at half of the fitted maximal effect); conditions: CHO-K1 GR-EFC translocation, beta-gal luminescence, 2 h
How it was run: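 Translocation of GR-ED fusion to nuclear EA restores b-gal, read by luminescence after 1 h room-temperature detection. Engineered CHO-K1 biosensor cells, 1,000/well, exposed 2 h at 37 C to titrations up to 46 uM final.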

[8] = biological target: Mitogen-activated protein kinase 10 (Mus musculus) (UniProt Q61831); experiment: JNK3 AlphaScreen Assay (AID 530); conditions: JNK3 lysate, c-Jun phosphorylation; series mostly up to 57.1 µM;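 further: kinase came from lysate of stimulated human HepG2 cells; signal reports phosphorylation of biotinylated GST-cJun 1-79 at Ser73 with 10 µM ATP; on the % scale 0 is the no-effect control and ±100 the full control effect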
How it was run: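 Kinase buffer: 20 mM Tris-HCl pH 7.6, 10 mM MgCl2, 1 mM DTT, 0.1 mM Na3VO4, 0.01% Tween-20; ATP 10 uM. Substrate biotin-GST-cJun(1-79), enzyme from activated HepG2 lysates. Detection by Ser73 phospho-antibody AlphaScreen.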

[9] = biological target: Cytochrome P450 3A4 (Homo sapiens) (UniProt P08684); experiment: qHTS Assay for Activators of Cytochrome P450 3A4 (AID 885; active means well fitted curve in the direction sought with a large enough effect; an effect the other way counts as inactive or inconclusive; further: nearly all actives have a fitted effect of over 65% in size); conditions: recombinant CYP3A4, Luciferin-PPXE luminescence, 60 min; series mostly up to 57.1 µM
How it was run: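 Luminescent readout of luciferin formed from 25 uM Luciferin-PPXE (KM level) by 20 nM CYP3A4 in 200 mM KPO4, with 60 min NADPH-driven reaction at room temperature after 10 min compound exposure. Ketoconazole (57 uM) defined 100% inhibition.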

[10] = qHTS Assay for Lipid Storage Modulators (AID 1519; calls by dose curve); conditions: Drosophila S3 cells, BODIPY lipid droplet/cell ratio, laser cytometry, cells loaded with oleic acid; for activity change, negative = inhibition: at 57.5 µM (top of the series)
How it was run: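 Cells seeded at 5,000 per well were treated with compounds over a concentration series and loaded with oleic acid (400 uM, as added). Lipid droplet fluorescence (488 nm excitation, 500-530 nm channel) was read by laser-scanning cytometry and normalized to 20 uM Triacsin C.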

[11] = biological target: 3',5'-cyclic-AMP phosphodiesterase 4B (Homo sapiens) (UniProt Q07343); experiment: qHTS Assay for Inhibitors of PDE-IV (AID 607; active means well fitted activation curve with a large enough effect in the main read-out, with a control signal flat, not every such curve was filed as active; further: % of control where 0% means no effect); conditions: HEK293 ACTOne CNG channel cells, membrane potential fluorescence; series mostly up to 22.9 µM
How it was run: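 Cell-based read-out of cAMP via a modified cyclic nucleotide-gated channel and membrane potential dye (535/590 nm) in HEK293 cells expressing PDE4 endogenously. Compounds tested up to 22.9 uM final; 100 uM RO 20-1724 reference.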

[12] = biological target: Cytochrome P450 3A4 (Homo sapiens) (UniProt P08684); experiment: qHTS Assay for Inhibitors and Substrates of Cytochrome P450 3A4 (AID 884; active means well fitted curve in the direction sought with a large enough effect; an effect the other way counts as inactive or inconclusive; further: potency means the concentration at half of the fitted maximal effect; nearly all actives have a fitted effect of over 50% in size); conditions: recombinant CYP3A4, Luciferin-PPXE luminescence; series mostly up to 57.1 µM
How it was run: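 Luminescent readout of luciferin produced by CYP3A4 (20 nM) dealkylation of Luciferin-PPXE, 25 uM (its KM). NADPH-driven reaction ran 60 min at RT after 10 min compound preincubation; data scaled to 57 uM ketoconazole as 100% inhibition.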

[13] = Confirmation and Secondary Assay for Modulators of Hemoglobin Beta Chain Splicing at IVS2 654 locus (AID 910; active means well fitted curve in the direction sought with a large enough effect; an effect the other way counts as inactive or inconclusive;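 further: HeLa cells stably carrying EGFP split by mutant beta-globin IVS2-654 intron; per-well total GFP intensity by laser scanning cytometry after 2-day treatment; % of control where 0% means no effect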); conditions: HeLa EGFP-654 splicing reporter, GFP fluorescence, 48 h; series mostly up to 38.3 µM
How it was run: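 Readout: per-well total peak green fluorescence (488 nm ex, 500–520 nm em) from objects 5–250 µm, reflecting correct splicing of an EGFP-654 reporter. Compounds were applied for 2 days at 37 °C to overnight-plated HeLa EGFP-654 cells; controls were DMSO and 500 nM IVS2-654 PNA.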

[14] = Confirmation and Secondary Assay for Modulators of Hemoglobin Beta Chain Splicing at IVS2 705 locus (AID 930; active means well fitted curve in the direction sought with a large enough effect; an effect the other way counts as inactive or inconclusive;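 further: HeLa cells stably expressing the EGFP-705 splicing reporter; % of control where 0% means no effect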); conditions: HeLa EGFP-705 splicing reporter, GFP fluorescence, 48 h; series mostly up to 38.3 µM
How it was run: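 Restored EGFP fluorescence after 2-day compound exposure reports splicing correction in IVS2-705 EGFP reporter HeLa cells; positive control was 500 nM splice-blocking PNA oligo. Signal measured as well total peak GFP intensity (488 nm excitation).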

[15] = biological target: Ubiquitin carboxyl-terminal hydrolase 1 (Homo sapiens) (UniProt O94782); experiment: Inhibitors of USP1/UAF1: Pilot qHTS (AID 504865; active means well fitted curve in the direction sought with a large enough effect; an effect the other way counts as inactive or inconclusive;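 further: rhodamine fluorescence freed from ubiquitin-rhodamine substrate followed over time; top concentration of the series differs between compounds; on the % scale 0 is the no-effect control and ±100 the full control effect; nearly all actives have a fitted effect of over 35% in size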); conditions: purified USP1/UAF1, Ub-rhodamine cleavage fluorescence; series mostly up to 54.9 µM
How it was run: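 USP1/UAF1 complex at 1 nM preincubated 15 min at room temperature with compound, then Ub-Rho substrate added at 150 nM final. Fluorescence (480/540 nm) read kinetically in 50 mM HEPES pH 7.8, 0.5 mM EDTA, 1 mM TCEP, 0.1 mg/ml BSA, 0.01% Tween-20.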

[16] = biological target: Cytochrome P450 2C19 (Homo sapiens) (UniProt P33261); experiment: qHTS Assay for Inhibitors and Substrates of Cytochrome P450 2C19 (AID 899; active means well fitted curve in the direction sought with a large enough effect; an effect the other way counts as inactive or inconclusive; further: potency means the concentration at half of the fitted maximal effect; nearly all actives have a fitted effect of over 60% in size); conditions: recombinant CYP2C19, luciferin-H EGE luminescence; series mostly up to 57.1 µM
How it was run: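 5nM enzyme + 10uM Luciferin-H EGE (=KM), 50mM KPO4; cpd pin-transferred, 10 min 37C; NADPH regen, 60 min 37C; stopped w/ luciferin detection reagent, 20 min; luminescence. Normalized to 57uM ketoconazole (AC100).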

[17] = measured here: cell count channel max response
[18] = measured here: lipid channel max response

Chain of Cytochrome P450 3A4 (Homo sapiens) (P08684 whole entry, looked up): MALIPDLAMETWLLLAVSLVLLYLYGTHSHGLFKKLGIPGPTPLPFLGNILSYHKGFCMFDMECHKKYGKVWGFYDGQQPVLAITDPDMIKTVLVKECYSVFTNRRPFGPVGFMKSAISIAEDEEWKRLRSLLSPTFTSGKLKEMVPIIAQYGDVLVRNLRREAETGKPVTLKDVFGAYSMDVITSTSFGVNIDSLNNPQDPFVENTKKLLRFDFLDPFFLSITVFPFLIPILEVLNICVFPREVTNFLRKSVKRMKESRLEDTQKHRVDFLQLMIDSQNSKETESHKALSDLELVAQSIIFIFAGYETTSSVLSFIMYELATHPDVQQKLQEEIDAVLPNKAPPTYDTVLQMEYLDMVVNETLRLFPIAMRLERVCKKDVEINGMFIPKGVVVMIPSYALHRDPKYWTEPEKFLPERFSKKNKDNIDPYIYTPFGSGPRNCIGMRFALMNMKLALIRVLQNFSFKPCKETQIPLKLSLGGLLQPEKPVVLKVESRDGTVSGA
Chain of Cytochrome P450 1A2 (Homo sapiens) (P05177 whole entry, looked up): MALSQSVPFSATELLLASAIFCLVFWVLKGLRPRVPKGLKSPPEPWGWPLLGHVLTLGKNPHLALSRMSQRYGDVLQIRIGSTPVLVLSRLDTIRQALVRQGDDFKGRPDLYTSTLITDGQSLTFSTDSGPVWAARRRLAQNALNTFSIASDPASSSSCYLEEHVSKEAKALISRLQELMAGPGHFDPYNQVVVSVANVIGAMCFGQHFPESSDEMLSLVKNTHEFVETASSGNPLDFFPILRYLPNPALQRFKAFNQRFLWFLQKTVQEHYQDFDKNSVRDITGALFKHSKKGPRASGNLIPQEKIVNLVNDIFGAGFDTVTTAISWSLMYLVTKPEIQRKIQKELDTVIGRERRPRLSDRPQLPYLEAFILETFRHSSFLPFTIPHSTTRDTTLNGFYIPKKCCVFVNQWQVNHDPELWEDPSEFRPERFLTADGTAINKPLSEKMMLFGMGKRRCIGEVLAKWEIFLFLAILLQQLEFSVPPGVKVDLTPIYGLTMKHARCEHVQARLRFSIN
Chain of Glucocorticoid receptor (Homo sapiens) (P04150 whole entry, looked up, the tested form may be a part): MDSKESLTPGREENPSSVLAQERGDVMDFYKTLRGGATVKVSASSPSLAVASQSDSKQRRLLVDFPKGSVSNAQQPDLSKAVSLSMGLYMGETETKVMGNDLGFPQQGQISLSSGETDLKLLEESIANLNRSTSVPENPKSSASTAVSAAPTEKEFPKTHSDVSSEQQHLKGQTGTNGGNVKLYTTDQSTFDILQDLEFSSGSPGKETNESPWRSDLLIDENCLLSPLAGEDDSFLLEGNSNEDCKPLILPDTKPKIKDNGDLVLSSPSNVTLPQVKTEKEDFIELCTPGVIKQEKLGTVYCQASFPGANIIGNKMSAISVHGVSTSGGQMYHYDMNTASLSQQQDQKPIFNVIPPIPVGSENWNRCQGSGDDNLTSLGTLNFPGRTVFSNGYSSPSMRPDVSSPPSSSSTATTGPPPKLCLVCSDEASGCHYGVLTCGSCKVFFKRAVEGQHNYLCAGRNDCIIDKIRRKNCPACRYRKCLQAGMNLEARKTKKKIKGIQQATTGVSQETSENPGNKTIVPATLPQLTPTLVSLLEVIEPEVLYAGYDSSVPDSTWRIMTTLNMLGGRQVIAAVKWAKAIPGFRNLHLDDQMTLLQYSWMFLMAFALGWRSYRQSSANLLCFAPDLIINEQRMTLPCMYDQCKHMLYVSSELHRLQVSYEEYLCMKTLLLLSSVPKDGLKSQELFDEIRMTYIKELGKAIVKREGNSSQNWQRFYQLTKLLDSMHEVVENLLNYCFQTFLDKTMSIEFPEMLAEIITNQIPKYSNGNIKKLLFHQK
Chain of Lysosomal acid glucosylceramidase (Homo sapiens) (P04062 whole entry, looked up): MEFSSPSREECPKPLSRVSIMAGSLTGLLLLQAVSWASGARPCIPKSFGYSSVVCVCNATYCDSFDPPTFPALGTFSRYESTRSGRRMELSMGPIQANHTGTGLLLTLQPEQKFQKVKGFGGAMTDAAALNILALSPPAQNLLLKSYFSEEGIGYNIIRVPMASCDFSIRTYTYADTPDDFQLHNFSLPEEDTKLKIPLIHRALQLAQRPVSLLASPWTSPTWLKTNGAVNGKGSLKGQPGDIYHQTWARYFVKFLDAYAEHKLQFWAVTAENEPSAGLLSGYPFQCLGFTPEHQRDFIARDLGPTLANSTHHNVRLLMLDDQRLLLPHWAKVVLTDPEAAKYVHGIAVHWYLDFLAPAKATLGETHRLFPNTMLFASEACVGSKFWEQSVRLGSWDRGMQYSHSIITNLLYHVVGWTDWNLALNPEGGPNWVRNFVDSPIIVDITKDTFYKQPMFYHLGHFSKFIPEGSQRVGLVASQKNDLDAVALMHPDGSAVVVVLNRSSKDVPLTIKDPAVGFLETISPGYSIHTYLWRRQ
Chain of Ubiquitin carboxyl-terminal hydrolase 1 (Homo sapiens) (O94782 whole entry, looked up): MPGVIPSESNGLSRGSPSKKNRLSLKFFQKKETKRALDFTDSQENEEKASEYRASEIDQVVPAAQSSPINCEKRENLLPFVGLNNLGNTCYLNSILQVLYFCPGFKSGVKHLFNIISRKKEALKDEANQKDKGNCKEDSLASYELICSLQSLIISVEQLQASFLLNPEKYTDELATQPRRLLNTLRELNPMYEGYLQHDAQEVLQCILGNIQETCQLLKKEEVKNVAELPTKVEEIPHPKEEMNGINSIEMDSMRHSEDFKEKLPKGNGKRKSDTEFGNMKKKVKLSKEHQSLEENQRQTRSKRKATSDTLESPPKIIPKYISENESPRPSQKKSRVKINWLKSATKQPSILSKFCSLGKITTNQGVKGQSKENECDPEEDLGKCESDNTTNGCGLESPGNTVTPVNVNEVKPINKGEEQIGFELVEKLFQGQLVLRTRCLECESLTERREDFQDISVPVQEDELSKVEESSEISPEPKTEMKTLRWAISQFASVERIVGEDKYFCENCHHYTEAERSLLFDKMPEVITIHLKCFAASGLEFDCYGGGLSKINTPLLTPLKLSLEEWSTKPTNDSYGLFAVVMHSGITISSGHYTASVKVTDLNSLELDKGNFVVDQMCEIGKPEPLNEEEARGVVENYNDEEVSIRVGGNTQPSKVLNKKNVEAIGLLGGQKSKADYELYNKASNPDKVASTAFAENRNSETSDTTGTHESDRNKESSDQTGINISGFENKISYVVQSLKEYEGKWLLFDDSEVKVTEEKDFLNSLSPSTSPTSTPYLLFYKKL
Chain of 3',5'-cyclic-AMP phosphodiesterase 4B (Homo sapiens) (Q07343 whole entry, looked up): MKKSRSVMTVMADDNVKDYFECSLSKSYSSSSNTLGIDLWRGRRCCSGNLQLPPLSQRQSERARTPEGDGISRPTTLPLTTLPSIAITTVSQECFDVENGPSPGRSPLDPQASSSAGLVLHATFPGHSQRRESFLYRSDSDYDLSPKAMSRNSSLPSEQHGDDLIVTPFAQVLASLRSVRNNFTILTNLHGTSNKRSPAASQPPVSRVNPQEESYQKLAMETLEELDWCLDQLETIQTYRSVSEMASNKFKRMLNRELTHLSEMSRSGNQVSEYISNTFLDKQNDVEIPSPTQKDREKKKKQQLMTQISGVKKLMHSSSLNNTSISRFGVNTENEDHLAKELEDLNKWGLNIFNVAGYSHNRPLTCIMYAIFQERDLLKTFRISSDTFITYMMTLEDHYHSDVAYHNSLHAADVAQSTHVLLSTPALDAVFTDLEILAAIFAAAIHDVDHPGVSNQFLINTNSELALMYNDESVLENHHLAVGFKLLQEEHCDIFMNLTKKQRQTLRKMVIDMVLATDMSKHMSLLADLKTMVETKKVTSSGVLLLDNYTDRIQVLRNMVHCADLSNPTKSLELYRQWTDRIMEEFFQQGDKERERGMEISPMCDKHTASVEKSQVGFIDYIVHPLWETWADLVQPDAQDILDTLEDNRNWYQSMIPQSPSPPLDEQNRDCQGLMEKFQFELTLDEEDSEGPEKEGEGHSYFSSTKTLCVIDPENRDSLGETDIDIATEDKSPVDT
Chain of Cytochrome P450 2C19 (Homo sapiens) (P33261 whole entry, looked up): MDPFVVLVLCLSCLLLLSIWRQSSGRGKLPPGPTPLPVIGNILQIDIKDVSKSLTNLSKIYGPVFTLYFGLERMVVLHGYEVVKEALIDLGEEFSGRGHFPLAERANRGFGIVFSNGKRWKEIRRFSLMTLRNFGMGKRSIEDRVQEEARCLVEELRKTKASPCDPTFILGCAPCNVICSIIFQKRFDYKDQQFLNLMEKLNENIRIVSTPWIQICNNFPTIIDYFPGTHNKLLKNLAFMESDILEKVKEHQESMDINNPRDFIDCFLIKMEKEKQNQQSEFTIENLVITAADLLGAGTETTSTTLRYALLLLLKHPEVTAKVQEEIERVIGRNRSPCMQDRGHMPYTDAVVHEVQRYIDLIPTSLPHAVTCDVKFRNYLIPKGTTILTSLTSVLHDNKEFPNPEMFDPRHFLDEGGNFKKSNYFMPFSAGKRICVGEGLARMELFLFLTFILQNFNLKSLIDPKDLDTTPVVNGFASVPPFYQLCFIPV

Row | Compound | Potency [1] | activity change, negative = inhibition [2] | Potency [3] | activity change, negative = inhibition [4] | activity, negative = inhibition [5] | Potency [6] | Potency [7] | Potency [8] | Potency [9] | activity change, negative = inhibition [10] | max response [10, 17] [%] | max response [10, 18] [%] | Potency [11] | Potency [12] | Potency [13] | outcome [14] | Potency [15] | Potency [16]
1 | Cc1nc2cnc(N(C)C)nc2n(Cc2cccs2)c1=O | > 11.4 µM (inactive) | -12% (inactive) | 1.26 µM (active) | -7.11% (inactive) | -2.49% (inactive) | > 9.22 µM (inactive) | > 46 µM (inactive) | inactive | inactive | 3.99% (inactive) | 10.1 | 16.8 |  |  |  |  |  | 
2 | CN(C)c1ccc(-c2cc(NCc3cccnc3)ncn2)cc1 | > 11.4 µM (inactive) | -9.72% (inactive) | 0.398 µM (active) | 5.75% (inactive) | 0.912% (inactive) | > 46 µM (inactive) | > 46 µM (inactive) | inactive | inactive | 7.63% (inactive) | 14.7 | 22.6 | inactive | 3.16 µM (active) | inactive | inactive | inactive | 
3 | COCCNc1ncnc2ccc(-c3ccccc3CN(C)C)cc12 | > 11.4 µM (inactive) | -22.6% (inactive) | 25.1 µM (active) | -6.98% (inactive) | 4.88% (inactive) | > 46 µM (inactive) | > 46 µM (inactive) | inactive | inactive | 12.3% (inactive) | 13.6 | 25.7 | inactive |  | inactive | inactive | inactive | 
4 | COc1ccccc1-c1cncnc1NCc1cccc(C)c1 | > 11.4 µM (inactive) | -3.97% (inactive) | 5.01 µM (active) | -21.2% (inactive) | -6.93% (inactive) | > 46 µM (inactive) | > 46 µM (inactive) | inactive | inactive | 10.8% (inactive) | 7.88 | 19.2 |  |  | inactive |  |  | 0.398 µM (active)
5 | Cc1cccc(CNc2ccnc(-c3ccc(C(=O)N(C)C)cc3)n2)c1 | > 11.4 µM (inactive) | -17.2% (inactive) | 25.1 µM (active) | 6.95% (inactive) | -2.13% (inactive) | > 46 µM (inactive) | > 46 µM (inactive) |  |  | 7.06% (inactive) | -6.92 | 0.35 |  |  | inactive | inactive | inactive | 
6 | CN(C)Cc1ccccc1-c1ccc2ncnc(NCc3cccs3)c2c1 | > 11.4 µM (inactive) | 4.22% (inactive) |  | -20.1% (inactive) | -19.4% (inactive) | > 46 µM (inactive) | > 46 µM (inactive) | inactive |  | 7.62% (inactive) | -0.921 | 6.51 |  |  | inactive | inactive | inactive | 
